Rce1 inh: blocks yeast Ras-converting enzyme; Q03530; yeast membranes, quenched prenylated peptide cleavage fluorescence; calls only; hit rate 0.27% among 290,000; AID 2563;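 active means fall in fluorescence gain of 50% or more versus controls, with final raw signal at or below 3038400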;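 further: plate controls were neutral control wells for no effect and wells lacking membranes for full effect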
GRK2 inh: human GRK2 inhibition via aptamer displacement. P25098. bead flow cytometry, FAM-aptamer displacement from GRK2. inhibition of aptamer binding, % at 10 µM. hit rate 0.59% among 330,000;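 active means inhibition of aptamer binding above 40%, roughly 3 SD of noise, on plates passing a quality check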;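 further: median bead fluorescence of bound FAM aptamer so fluorescent compounds give negative values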
HDAC3 inh: human HDAC3 inhibition; inhibition, % at 8.3 µM; hit rate 0.15% among 320,000; AID 2718; recombinant HDAC3, fluorogenic peptide/trypsin coupled, fluorescence; O15379; in the data active means inhibition above about 26%, passing the limit was not always enough
ALR H2O2 inh: human ALR oxidase inhibition via reduced H2O2; AID 485317; hit rate 3.8% among 290,000; inhibition, % (test concentration not listed); purified ALR, DTT oxidation, H2O2 HRP-luminol luminescence; P55789;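 active means mean replicate inhibition above about 79%, with every replicate also reaching it, limit read from the data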
Target sequence (P55789 whole entry, looked up): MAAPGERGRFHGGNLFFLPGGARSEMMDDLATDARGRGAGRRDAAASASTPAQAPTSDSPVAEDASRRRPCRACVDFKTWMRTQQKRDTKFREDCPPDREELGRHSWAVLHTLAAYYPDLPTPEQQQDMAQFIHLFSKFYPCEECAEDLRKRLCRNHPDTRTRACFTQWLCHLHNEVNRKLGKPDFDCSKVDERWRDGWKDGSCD
Efflux pump mplx: blocks antifungal efflux pumps in multiplex yeast assay; S. cerevisiae Candida pump triplex, Nile Red efflux; inhibition, % at 10 µM; hit rate 0.44% among 330,000;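 active means plate passing quality check with inhibition over a set limit, or well fluorescence over plate mean plus 4 SD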;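 further: Nile Red retained in pooled yeast measured as flow cytometry median fluorescence; 0% = buffer negative control and 100% = Enniatin B positive control; higher means more Nile Red kept so more efflux inhibition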
Rtt109 Vps75: blocks Candida albicans Rtt109/Vps75 acetyltransferase activity | Q5AAJ8 | purified Rtt109/Vps75, ThioGlo CoA-SH fluorescence, 4 h | inhibition, % at 34.9 µM | hit rate 0.16% among 330,000 | AID 540336;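 active means inhibition of at least 50% in every replicate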
Target sequence (Q5AAJ8 whole entry, looked up): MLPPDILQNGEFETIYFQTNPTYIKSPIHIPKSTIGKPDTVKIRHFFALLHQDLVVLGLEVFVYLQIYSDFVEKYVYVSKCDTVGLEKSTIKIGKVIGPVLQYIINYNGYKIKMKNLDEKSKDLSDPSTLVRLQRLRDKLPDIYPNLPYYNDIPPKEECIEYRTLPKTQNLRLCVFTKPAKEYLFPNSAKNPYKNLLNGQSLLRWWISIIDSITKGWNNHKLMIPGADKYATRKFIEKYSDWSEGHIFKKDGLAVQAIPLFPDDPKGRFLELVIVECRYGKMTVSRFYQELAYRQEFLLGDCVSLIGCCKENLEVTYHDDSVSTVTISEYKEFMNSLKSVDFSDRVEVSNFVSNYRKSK
GRK2 inh confirm: confirmation of human GRK2 inhibitors displacing RNA aptamer | shares compounds with GRK2 inh | hit rate 4% among 2,000 | aptamer displacement, % at 10 µM | bead-bound GRK2, FAM-aptamer displacement, flow cytometry;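 active means aptamer displacement above 40%, near three times the noise of non-fluorescent compounds, on plates passing quality checks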;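 further: negative values mostly reflect intrinsic compound fluorescence rather than true enhancement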
FAM quench CP1: counter-screen for GRK2 aptamer inhibitors: fluorescent aptamer quenchers | shares compounds with GRK2 inh | Carboxyfluorescein RNA aptamer on beads, flow cytometry quenching; stronger effect = lower value | AID 504580 | 2,000 tested, under 10 active | fluorescence response (% of DMSO), % at 10 µM;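 active means compounds that quench the bead-bound fluorescent RNA probe, cutting fluorescence to under half of the solvent control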;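 further: counterscreen run without GRK2 so only probe quenching by compound is measured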
GRK2 CP2: human GRK2 inhibition confirmation, cherry pick 2. shares compounds with GRK2 inh. bead-bound GRK2, FAM-aptamer displacement, flow cytometry. inhibition of aptamer binding, % at 10 µM. 360 tested, under 10 active. AID 504782;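 active means inhibition of aptamer binding above 40%, about triple the noise seen with nonglowing compounds, on plates passing quality control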;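 further: negative values mostly come from compounds that fluoresce themselves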
FAM quench CP2: quenches fluorescent RNA aptamer, GRK2 hit artifact. shares compounds with GRK2 inh. carboxyfluorescein RNA aptamer beads, flow cytometry quenching; stronger effect = lower value. fluorescence response vs DMSO, % at 10 µM. 360 tested, under 10 active. AID 588494;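 active means response vs DMSO under 50%, meaning signal dropped by over half, treated as fluorescence quencher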;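 further: labelled aptamer on streptavidin beads without GRK2 as a quench counter-screen; 100% = bead fluorescence of DMSO wells and lower means quenching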
Starred values were filed as active, the others as inactive; i = inactive; . = no result shown. An excerpt weighted towards active compounds, which were near 4.5% of everything screened.

SMILES	Rce1 inh	GRK2 inh	HDAC3 inh	ALR H2O2 inh	Efflux pump mplx	Rtt109 Vps75	GRK2 inh confirm	FAM quench CP1	others
O=C(Cc1cccc(NC(=O)C2CCCN(C(=O)C3CCCCC3)C2)c1)Nc1cccc(C(=O)N2CCCCC2)c1 (centres undefined)	.	.	.	.	.	-12.8	.	.
S=c1[nH]nc(C2CCCCC2)n1/N=C/c1ccccc1Br	i	1.0	4.8	.	0.0	1.2	.	.
Cc1cc(=O)[nH]c(SCc2cccc3ccccc23)n1	i	10.0	5.8	98.4*	0.0	8.5	-0.9	107.1
O=C(NC1CC1)c1cccc2c1C(=O)c1ccc(N3CCC(Cc4ccccc4)CC3)cc1S2(=O)=O	.	73.0*	7.6	-0.1	0.1	-11.2	.	.	GRK2 CP2=-20.2;FAM quench CP2=101.0
CCc1ccc(NC(=O)N(CCCOC(C)C)C2CCN(C(C)=O)CC2)cc1	i	5.0	-3.8	-4.7	0.0	3.7	.	.
COc1ccc(C(=O)N/C(=C\c2cn(C)c3ccccc23)C(=O)N2CCOCC2)cc1OC	i	57.0*	1.7	31.5	0.2	11.7	-2.6	102.5
O=S(=O)(c1ccc(F)c(F)c1)N1CCN(S(=O)(=O)c2cccs2)CC1	i	0.0	.	-2.0	0.2	-7.1	.	.
O=C(Nc1ccc2ccccc2n1)c1ccccc1Br	.	0.0	3.3	-0.2	-0.1	-5.0	.	.
O=C(CSc1cn(CCNC(=O)c2ccccc2)c2ccccc12)NCc1ccco1	i	72.0*	.	30.9	0.1	0.9	-3.2	102.8
CC1CCN(C(=O)CNC(=O)c2ccc(Br)o2)CC1	.	1.0	-6.9	6.2	0.2	4.2	.	.
Cc1sc(NC(=O)CSc2ncn(-c3ccccc3)n2)nc1-c1ccccc1	i	0.0	-2.7	-3.8	0.3	-9.1	.	.
CC(c1nnc(SCC(=O)Nc2cccnc2Cl)n1Cc1ccccc1)N(C)C (centres undefined)	i	99.0*	2.7	86.8*	-0.1	6.2	2.8	91.1
Cc1cccc(-c2nc(CS(=O)CC(=O)NC3CCCC3)c(C)o2)c1 (centres undefined)	.	.	.	.	.	8.5	.	.
Cc1cc(N2CCN(c3ccccc3)CC2)nc(-c2ccccc2)n1	i	3.0	7.7	2.2	-0.3	-1.0	.	.
CC(=O)c1ccc(OCCCC(=O)NC2=NCCS2)cc1	i	39.0	-0.3	-10.7	-0.1	-3.2	4.9	93.6
O=C(COc1ccc(Br)cc1)OCCN1CCCCC1	i	2.0	-5.7	.	0.0	0.9	.	.
CC(=O)c1ccc(NC(=O)CCS(=O)(=O)c2ccc3c(c2)n(C)c(=O)c(=O)n3C)cc1	i	48.0*	0.4	8.9	-0.1	-11.3	35.6	105.3	GRK2 CP2=25.5;FAM quench CP2=99.0
COc1ccc(CC(=O)NCCN2CCOCC2)cc1	i	32.0	-0.8	-21.8	0.2	-6.0	3.3	100.6
CCOC(=O)C1=C(COC(=O)c2ccco2)NC(=O)NC1CC (centres undefined)	.	83.0*	-1.0	-0.8	0.1	1.0	-2.2	100.7
COc1cccc(CC2(CO)CCCN(Cc3cn[nH]c3-c3ccc(F)cc3)C2)c1 (centres undefined)	i	0.0	0.9	-3.9	-0.1	.	-3.0	103.6
O=C(CSc1ccc(F)cc1)Nc1ccc(C2SCCS2)cc1	i	0.0	2.0	-4.0	0.0	5.7	.	.
COc1ccc(C2=NO[C@@H]3C(=O)N(c4ccc(C)cc4C)C(=O)[C@H]23)cc1OC	.	0.0	-5.6	.	-0.1	7.3	.	.	GRK2 CP2=-3.2;FAM quench CP2=104.0
O=C(O)CC1NC(=S)N(c2ccccc2)C1=O (centres undefined)	i	70.0*	1.4	0.3	0.1	4.2	-0.6	102.6
CC(C)OC(=O)/C(=C/c1ccco1)c1ccccc1	i	2.0	2.8	.	0.0	0.2	.	.
O=C(/C=C/c1ccco1)Nc1ccc(-c2nc3ccccc3[nH]2)cc1	i	49.0*	4.0	-8.5	-0.2	-1.3	-1.1	123.8
SMILES	Rce1 inh	GRK2 inh	HDAC3 inh	ALR H2O2 inh	Efflux pump mplx	Rtt109 Vps75	GRK2 inh confirm	FAM quench CP1	others
CCCN(C(=O)c1cn(C)c(=O)c2ccccc12)c1ccccc1C	i	0.0	-7.1	-39.6	0.2	-4.6	-2.6	95.6
COc1ccc(OCCOCCN2CCOCC2)cc1	i	56.0*	-4.8	-2.5	-0.1	3.0	0.7	98.7
Cc1cccc(-c2nnc3n2N=C(c2ccccc2)CS3)c1	i	1.0	1.5	2.5	0.0	-1.0	.	.
CC1(C)Cc2c(sc3ncnc(NNC(=S)NCc4ccccc4)c23)CO1	i	91.0*	3.3	19.4	0.0	10.3	1.4	87.4
COc1ccc(/C(C)=N/NC(=S)NCCc2ccccc2)c(O)c1	i	0.0	4.8	.	0.1	5.1	.	.
CC(C)c1cc2c(c(O)c1O)[C@@]13CCCC(C)(C)C1CC2OC3=O (some centres undefined)	i	2.0	1.8	25.0	0.0	2.4	.	.
COc1ccccc1N1CCN(/N=C(\C)c2ccccc2O)CC1	i	55.0*	3.2	1.2	0.1	-4.5	-0.6	99.7
CCN(CC)CCCN(C(=O)c1ccco1)c1nc(-c2ccc(C)cc2)cs1	i	59.0*	2.4	-16.4	0.1	16.9	-12.9	104.0
CC[C@]12c3[nH]c4cc(-c5ccco5)ccc4c3CCN1C(=O)[C@@H](CC(=O)NC(C)(C)C)C[C@@H]2C(=O)N1CCN(C(=O)C2CC2)CC1	.	1.0	.	.	0.2	-5.0	.	.
Cc1ccc(S(=O)(=O)NC(=O)NN2CC3CCCC3C2)cc1 (centres undefined)	i	0.0	-4.4	.	0.1	-12.5	.	.
Nc1ccc(Oc2ccc3c(c2)C(=O)NC3=O)cc1	i	5.0	-3.6	37.9	-0.1	4.4	.	.
COCCN1C(=O)N[C@@H](c2cccc(F)c2)C(C(=O)OC)=C1C	i	91.0*	-4.0	1.1	0.0	-3.1	-0.1	105.0
CC1CCN(CCOCCOc2ccccc2Br)CC1	i	95.0*	4.3	.	-0.1	-6.1	-1.6	97.8

Bioassay records from PubChem.
